In the library only some 4.3% were active in any assay of this set; here they are far more common.
FAS-TE inh = FAS thioesterase domain inhibitors, primary screen, biochemical, fluorescence intensity, uHTS. 360,000 tested, 0.67% active. Fatty acid synthase (Homo sapiens), P49327. inhibition, % at 15 µM. recombinant FAS-TE, OMFH fluorogenic substrate, fluorescence endpoint. AID 602261, 2012;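 active = compounds whose normalised, plate-corrected inhibition of enzyme fluorescence in the single-dose primary screen is 50% or more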;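 also: 0% = DMSO with enzyme and 100% = substrate without enzyme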
rCAG RNA binder = binders of r(CAG) RNA repeats, primary screen, biochemical, fluorescence; r(CAG) RNA repeat, TO-PRO-1 dye displacement fluorescence; inhibition, % at 3 µM; 370,000 tested, 1.3% active; AID 651821, 2012;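 active = inhibition above the plate cutoff, the mean of all test compounds on that plate plus 3 SD, cut at about 35% in these data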;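 also: 0% = DMSO alone and 100% = 100 µM mitoxantrone as full dye displacement; higher means more dye released from RNA so lower well fluorescence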
NadD inh = inhibitors of S. aureus NadD, primary screen, biochemical, colorimetric, uHTS; Nicotinate-nucleotide adenylyltransferase NadD (Staphylococcus aureus N315); purified NadD enzyme, colorimetric absorbance read-out; inhibition, % at 20 µM; 360,000 tested, 0.78% active; in the data active = inhibition above about 26%
GRIN3A LBD mod = binders of NR3A ligand-binding domain, primary screen, biophysical, differential scanning fluorimetry, uHTS. Glutamate receptor ionotropic, NMDA 3A (GRIN3A) ligand-binding domain. NR3A LBD differential scanning fluorimetry, Tm shift; 0% = protein alone, 100% = glycine-bound protein. Tm shift relative to glycine control, % at 25 µM. 340,000 tested, 2.5% active. AID 1259313, 2017;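 active = melting temperature shift of at least 10% of the positive control shift, at one fixed dose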
An asterisk follows results filed as active; · = not tested or not shown.

SMILES	FAS-TE inh	rCAG RNA binder	NadD inh	GRIN3A LBD mod
COc1ccc(C(=O)Nc2ccc(OCC(F)(F)C(F)F)c(C(F)(F)F)c2)cc1OC	26.5	0.1	-16.9	17.8*
COC(=O)[C@]12C[C@H](CC(=O)NCCc3ccccc3OC)C(=O)N(Cc3ccc(Cl)cc3Cl)C1=C[C@H](C(C)(C)C)O[C@@H]2C	·	5.9	·	·
O=C(C(=O)N1CCC(CNS(=O)(=O)c2cccc3ccccc23)CC1)c1cccs1	·	6.2	·	·
COc1ccccc1Cc1c(C2CCCCC2)nc2c(C)cc(Br)cn12	·	7.8	·	·
CC(=O)OC(C)(C)/C=C/C(=O)[C@](C)(O)C1[C@H](O)C[C@@]2(C)C3CC=C4C(C=C(O[C@@H]5O[C@H](CO)[C@@H](O)[C@H](O)[C@H]5O)C(=O)C4(C)C)[C@]3(C)C(=O)C[C@]12C (stereo partly specified)	-5.3	-0.3	4.0	15.7*
N#CC(C(=O)Nc1ccc(Cl)cc1)=C1Nc2ccccc2N1	1.4	17.2	-2.7	23.8*
O=C(N/N=C/c1c[nH]c2ccccc12)C1COc2ccccc2O1 (stereo unspecified)	-2.4	7.5	-3.2	28.1*
C=CCNC(=O)/C(C#N)=C/c1ccccc1OCc1ccc(C(=O)OC)cc1	14.8	-5.4	-1.9	33.7*
Cc1nonc1NC(=O)CSc1nc(C23CC4CC(CC(C4)C2)C3)nc2ccccc12	31.0	-7.1	8.7	17.5*
CCOC(=O)N1CCN(C(=O)CSc2nnc(-c3cccc(OC)c3)o2)CC1	-5.1	-6.5	1.1	-1.9
Cc1ccccc1CNC(=O)C1CCCN(c2ncccn2)C1 (stereo unspecified)	·	1.2	·	·
COc1cc(CNc2nc3c(C)cc(C)cc3s2)ccc1O	9.2	10.5	-3.2	0.6
O=C(O)CCCCCn1c(SCC(=O)c2ccc(O)c(O)c2)nc2ccsc2c1=O	-6.7	23.7	-2.4	1.5
Cc1nnc(N2C(=O)C(O)=C(C(=O)c3ccco3)C2c2cccc([N+](=O)[O-])c2)s1 (stereo unspecified)	-2.2	3.5	1.7	2.1
O=C1c2cccc3cccc(c23)C(=O)N1/N=C/c1ccc(O)cc1O	-16.6	1.8	6.4	25.1*
CSc1ccccc1C(=O)Nc1ccc2c(c1)CCC2	2.6	-2.9	-2.6	10.4*
O=C(N[C@H](Cc1ccccc1)C(=O)NCc1ccc(OC(F)(F)F)cc1)[C@H]1O[C@@H](n2ccc(=O)[nH]c2=O)[C@H](O)[C@@H]1O	·	-1.5	·	·
CCOC(=O)[C@@H]1c2[nH]c3ccccc3c2C[C@@]2(C(=O)OC)C=CCN12	·	9.1	·	·
CC/C(=N\NC(=O)c1nnn(-c2nonc2N)c1CN(C)c1ccccc1)c1ccccc1	14.2	4.4	9.2	242.0*
CCOc1ccccc1N1CCN(C(=S)Nc2ccc(S(=O)(=O)Nc3ncccn3)cc2)CC1	-4.4	24.5	-8.1	10.2*
COc1ccc(-c2cc(-c3ccc(Cl)cc3)n[nH]2)c(O)c1	8.5	17.5	-4.0	49.2*
COc1ccc(NC(=O)c2cc(-c3cc(Cl)ccc3O)n[nH]2)c(OC)c1	-0.8	4.2	-5.0	30.8*
Cc1noc(NS(=O)(=O)c2ccc(NC(=O)/C=C/c3ccc(Cl)cc3Cl)cc2)c1C	-3.6	25.3	9.3	·
CCc1cc2c(-c3ccccc3)cc(=O)oc2cc1OCC(C)=O	16.1	-1.8	0.7	-1.0
CCCCc1c(C)c2ccc(OCC(C)=O)cc2oc1=O	-46.7	-1.6	1.2	-7.5
SMILES	FAS-TE inh	rCAG RNA binder	NadD inh	GRIN3A LBD mod
COc1ccc2c(c1)sc1nc(-c3ccccc3)cn12	15.1	13.4	-2.4	20.3*
Fc1ccc(/C=C\c2nccc3c2[nH]c2ccccc23)cc1	36.5	9.1	11.8	12.6*
O=C(NCCc1c[nH]c2ccccc12)c1cncc(Br)c1	-2.7	0.2	-4.3	-2.8
Cc1cccc(C(=O)Oc2ccc(/C=N/NC(=O)c3ccccc3O)cc2)c1	6.9	19.3	18.5	19.4*
COC(=O)NC(=S)Nc1ccc(Oc2ccc(Cl)cc2Cl)c(Cl)c1	24.8	8.5	6.8	15.9*
O=C(Nc1cccc([N+](=O)[O-])c1)c1ccccc1	6.9	-1.8	-1.2	-8.6
COC(=O)[C@]12C[C@H](CC(=O)N3CCCCC3)C(=O)N(Cc3ccc(Cl)cc3Cl)C1=C[C@H](C1CCCC1)O[C@@H]2C	·	7.0	·	·
O=C(N/N=C/c1cc(Br)ccc1O)Nc1ccccc1	3.6	13.5	2.4	27.7*
Cc1ccc(NC(=S)NCCc2c[nH]c3ccccc23)cc1	-0.4	4.0	-9.9	23.1*
COc1ccc(NC(=O)[C@@H]2CC=C[C@@H]3CCN(C4CCCCC4)C(=O)[C@@H]32)cc1	-2.2	-4.8	8.8	11.5*
COc1ccccc1/C=C/C(=O)OCC(=O)Nc1nnc(-c2ccccc2)o1	-7.9	30.3	14.9	-6.4
Cc1ccc(OCC(=O)N(Cc2ccc(N(C)C)cc2)C2CCS(=O)(=O)C2)cc1 (stereo unspecified)	-1.5	1.3	-0.1	17.2*
CCn1c(SCC(N)=O)nnc1-c1ccc(OC)c(OC)c1	-5.8	2.8	9.3	12.7*
COc1ccc(NS(=O)(=O)c2cc(NC(=O)CNC(=O)c3ccc(C)s3)ccc2Cl)cc1	21.1	14.3	1.8	4.6
Cc1cnc(NC(=O)c2ccc(-c3ccc([N+](=O)[O-])cc3)o2)s1	2.5	6.3	8.7	2.4
O=C(c1ccco1)N1CCN(S(=O)(=O)Cc2ccccc2Cl)CC1	-8.3	-0.6	-3.2	-2.2
N=C1S/C(=C\c2ccc(O)cc2)C(=O)N1c1ccc(F)cc1	0.5	·	5.4	21.6*
CCOC(=O)c1ccc(Nc2cc(C)nc(-c3ccccc3)n2)cc1	26.0	21.1	-5.6	10.3*
CN1OC[C@@H]2CN(C(=O)c3ccc(C#N)cc3)[C@H](c3cccc(Br)c3)C[C@@H]21	·	1.8	·	·
Cc1cc(N/N=C/c2ccccc2O)nc(-c2ccccc2O)n1	2.4	13.1	1.7	24.6*
COc1ccccc1NS(=O)(=O)c1ccc(N/N=C(\C)C(C)C)c([N+](=O)[O-])c1	32.2	6.1	-1.9	-8.5
Nc1ccc(Oc2ccc3nc(-c4ccccc4)c(-c4ccc([N+](=O)[O-])cc4)nc3c2)cc1	37.3	6.1	32.0*	2.3
COc1ccc(CCNC(=O)CN2C(=O)NC(Cc3c[nH]c4ccccc34)C2=O)cc1 (stereo unspecified)	-2.0	-3.7	3.2	24.9*
COc1ccc(S(=O)(=O)Nc2ccc(O)c(Sc3ncn[nH]3)c2)cc1	-24.3	0.9	-2.5	-1.1
O=C(O)c1cc(NN=Nc2cccc(S(=O)(=O)O)c2)cc([N+](=O)[O-])c1	-4.3	5.9	4.8	10.0*
SMILES	FAS-TE inh	rCAG RNA binder	NadD inh	GRIN3A LBD mod
CC(C)(C)c1ccc(C#C[C@@H]2C=C[C@H]3OC(=O)CC/C=C/CCC(=O)OC[C@H]3O2)cc1	·	7.2	·	·
O=C(C(=O)N1CCN(C(=O)C2CCCC2)CC1)c1cccc(C(F)(F)F)c1	·	1.4	·	·
CC(C)c1cc(C(C)C)c(S(=O)(=O)NCC(=O)N2CCN(c3ncccn3)CC2)c(C(C)C)c1	·	1.5	·	·
COc1ccc(NC(=O)COc2nsnc2N2CCOCC2)c(OC)c1	-0.4	-0.2	-1.7	14.0*
Cc1cc(C(=O)NN)c2cc(Br)ccc2n1	-3.5	6.3	-0.4	0.5
C[C@@H]1CN([C@H](C)CO)C(=O)c2cc(NC(=O)Nc3cccc4ccccc34)ccc2O[C@H]1CN(C)Cc1ccc(C(F)(F)F)cc1	9.3	8.6	23.1	22.8*
COc1ccc(-c2cc3ccccc3[nH]2)cc1	-2.3	4.0	-2.0	13.8*

Assay outcomes: PubChem, several laboratories
